# Compound activity deposited in PubChem by National Center for Advancing Translational Sciences (NCATS).
# The sample as a whole holds a higher share of hits than the screen did.
# AmpC inh no detg – inhibitors of E. coli AmpC beta-lactamase without detergent; AID 485341; 330,000 compounds, 0.52% hits; AmpC nitrocefin hydrolysis, absorbance 480 nm, 0.0001% Triton; P00811; Potency, µM (highest dose often 57.1 µM), without a hit: at the highest dose activity change, negative = inhibition, hits mostly inhibitors;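 note: potency is the fitted concentration of half-maximal effect; plate controls were no compound for no effect and no enzyme for full effect; nearly all actives have a fitted effect of over 20% in size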
# Target sequence (P00811 whole entry, looked up): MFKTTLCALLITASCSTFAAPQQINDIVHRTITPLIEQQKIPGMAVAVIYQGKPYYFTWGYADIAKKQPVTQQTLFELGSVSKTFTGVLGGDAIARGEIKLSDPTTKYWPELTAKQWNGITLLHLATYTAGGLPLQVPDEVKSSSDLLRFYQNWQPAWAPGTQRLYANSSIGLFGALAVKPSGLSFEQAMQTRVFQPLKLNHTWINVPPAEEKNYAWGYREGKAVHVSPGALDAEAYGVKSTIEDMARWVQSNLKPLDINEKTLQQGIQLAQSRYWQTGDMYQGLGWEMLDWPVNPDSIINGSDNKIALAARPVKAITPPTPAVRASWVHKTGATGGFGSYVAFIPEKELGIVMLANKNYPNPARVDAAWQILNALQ
#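 AmpC (5.3 nM in the dispensed reagent) in 20 mM phosphate pH 7.0 with 0.01% (detergent screen) or 0.0001% Triton X-100 was preincubated with compounds for 15 min at room temperature. Nitrocefin was then added from an 800 uM solution, and hydrolysis was followed at 480 nm.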
# Shiga inhibitor – inhibitors of Shiga toxin in Vero cells | 290,000 compounds, 9.2% hits | Vero cells, Shiga toxin protein synthesis inhibition reporter | inhibition, % at 38.7 µM; in the data active = inhibition mostly above about 28%, no sharp cut-off; inactive = mostly below about 43%; note: 0% is about no effect
# AMA1 RON2 block – AMA1-RON2 (P. falciparum) interaction inhibition; AlphaScreen AMA1-biotinylated RON2 peptide binding; Potency, µM (series often up to 58.2 µM), for the others: at the top dose activity change, negative = inhibition, usual class: inhibitors; 360,000 compounds, 0.2% hits; AID 720542;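 note: potency is the fitted concentration of half-maximal effect; 0% = vehicle wells and -100% = peptide control; nearly all actives have a fitted effect of over 45% in size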
#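 AMA1 (3D7) with his tag at 25 nM final met compounds first, then biotinylated RON2 peptide at 25 nM; detection used donor plus acceptor beads, 10 µg/mL apiece, read by AlphaScreen after 30 min at room temperature.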
# CHX counter – counter-screen for Shiga toxin inhibitors: cycloheximide protein synthesis inhibition; max response, %; 300,000 compounds, 12% hits; AID 2314; cell reporter, cycloheximide protein synthesis inhibition counterscreen; in the data active = max response mostly above about 13%, no sharp cut-off; inactive = mostly below about 14%; note: read at 38.3 µM for the half of the compounds with a filed dose; 0% is about no effect
# SARS PLpro yeast – inhibitors of SARS-CoV papain-like protease in yeast; S. cerevisiae expressing SARS-CoV PLpro, growth rescue; Potency, µM (doses to about 32.9 µM), for inactives: at the top dose activity, positive = growth rescue, actives largely listed as activators; 330,000 compounds, 0.19% hits; AID 485353; calls by dose curve; note: potency is the fitted concentration of half-maximal effect; 0% is about no effect; nearly all actives have a fitted effect of over 55% in size
# AmpC detergent – AmpC beta-lactamase inhibition with detergent present; P00811; AmpC hydrolysis of nitrocefin, absorbance 480 nm, 0.01% Triton; Potency, µM (titrated, usually from 114 µM), for inactives: at the highest dose activity change, negative = inhibition, hits mostly inhibitors; 370,000 compounds, 0.041% hits; AID 485294;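 note: potency is the fitted concentration of half-maximal effect; 0% = no-compound wells and -100% = no-enzyme wells; nearly all actives have a fitted effect of over 25% in size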
#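 20 mM phosphate pH 7.0 + 0.01% (detergent screen) or 0.0001% Triton X-100; 5.3 nM AmpC reagent; cpd preinc 15 min RT; nitrocefin (800 uM stock) to start; A480 q20 s × 4 min; Activity was normalised to no-enzyme and no-compound control wells.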
# Numbers without * were called inactive; ? = inconclusive; . = no result shown; + = active, no number; [ ] = dose if it differs, or a comment. Unless noted, calls come from the whole dose curve; as a rule, active = well fitted curve in the direction sought with a large enough effect; inconclusive = small, poorly fitted or top-dose-only effect, or another doubt; inactive = no such curve, though single readings can be large; an effect the other way counts as inactive or inconclusive.
SMILES,AmpC inh no detg,Shiga inhibitor,AMA1 RON2 block,CHX counter,SARS PLpro yeast,AmpC detergent
CCN1CCCc2cc(CN(CCN3CCOCC3)C(=O)Nc3ccc(C)c(C)c3)ccc21,141%,-1,11µM*,1,2%,?
O=C(CSc1ccccn1)Nc1ccc2c(c1)OCCO2,-9%,89*,-27%,54*,-4%,1%
CCN(CC)S(=O)(=O)c1cc(NC(=O)COC(=O)c2ccc(NC(=O)CC#N)cc2)ccc1C,7.9µM*,-1,12%,5,0%,4%
CC1CCC(=NNC(=O)Cc2cccn2C)CC1 (centres undefined),-12%[11.4 µM],3,9%,-1,0%,-10%
Cc1nc2ncccn2c1-c1csc(Nc2ccccc2)n1,-24%,22,-13%,13,9%,-6%
Cc1cc(C)c2nc(-n3nc(C)cc3N)cc(C)c2c1,-30%,108*,-5%,26*,0%,4%
CCOc1cc(/C=N/NC(=O)c2ccccc2OCc2ccc(F)cc2)ccc1O,-21%,.,15%,.,-11%,-2%
C=CC(=O)Nc1cccc(N(C)c2ccnc(Nc3ccc(N4CCN(C)CC4)cc3)n2)c1,.,.,22µM*,.,.,.
COc1ccc(NS(=O)(=O)c2cc(NC(=O)c3ccccc3)ccc2N2CCOCC2)cc1,-1%,.,-6%,.,1%,.
CCOC(=O)[C@]12CCC=C1N(Cc1ccc3c(c1)OCO3)C(=O)[C@H](CC(=O)N1CCCCC1)C2,.,.,0%,.,.,.
Cc1cccc(Nc2nc(N)nc(CCl)n2)c1,-16%,77*,16%,61*,-1%,0%
c1ccc(SCc2nc(-c3cccnc3)no2)cc1,0%,108*,8%,36*,-9%,-7%
CCN1C(=O)[C@H]2[C@@H](c3ccc(-c4ccc5c(c4)OCO5)c(OC)c3)N[C@@](CC(C)C)(C(=O)OC)[C@H]2C1=O,140%,.,8%,.,-2%,-14%
C#CCOCCOCCOCCNc1nc(N2CCOCC2)nc(N2CCN(C(=O)[C@H](CC(N)=O)n3cc([C@@H](N)C(C)C)nn3)CC2)n1,4%,.,10%,.,0%,.
CCCc1cc(=O)[nH]c(SCc2csc(-c3ccccc3)n2)n1,-11%,4,-5%,14,-28%,5%
Cc1ccc(C(=O)Nc2ccc(Cl)cn2)cc1,-21%,55*,30%,34*,-4%,-18%
CCOc1ccc(NC(=O)c2c3c(nc4ccccc24)CCC3)cc1,-16%,7,11%,-2,-1%,-1%
CN1CCN(c2ccccc2NC(=O)c2ccc(OCc3ccccc3)cc2)CC1,103%,-12,-6%,-3,-3%,3%
Cc1cc(NCCCn2ccnc2)n2ncc(-c3ccccc3)c2n1,45%,18,-12%,9,-9%,-1%
CC1=NN(c2nc(-c3ccc(C#N)cc3)cs2)C(=O)C1,-34%,53*,48%,15,0%,-6%
COC(=O)c1ccccc1NC(=O)CN(c1ccc(OC)cc1)S(C)(=O)=O,30%,4,1%,5,17%,?
COc1ccc(CN2C(=O)N(c3ccccc3)C(=O)C2CC(=O)Nc2ccccc2)cc1OC (centres undefined),11%,6,1%,-3,-4%,-5%
O=C(NN1CCOCC1)c1cccc(COc2cccc(Br)c2)c1,96%,61,23%,16*,-4%,?
Cc1nn(C)cc1C(=O)Nc1ccc2c(c1)OCCO2,1%,71*,-12%,43*,-1%,-8%
CCOC(=O)c1c(C)[nH]c(C(=O)C(C)OC(=O)c2cccc(OCc3c(C)noc3C)c2)c1C (centres undefined),-12%,29,-5%,17*,-2%,1%
SMILES,AmpC inh no detg,Shiga inhibitor,AMA1 RON2 block,CHX counter,SARS PLpro yeast,AmpC detergent
CC1(C)C2CC=C(/C=N/NC(=S)NCCc3ccccc3)C1C2 (centres undefined),-19%[2.29 µM],29,23%,17*,-1%,1%
CCN1C[C@@H]2[C@@H]3C(=O)N(C)C(=O)[C@@H]3[C@](CC)(C1=O)N2C(=O)c1ccc(F)cc1,.,.,3%,.,.,.
CCCc1ccc(Oc2cc(Cl)nc(N)n2)cc1,-26%,-40,24%,16*,-5%,-6%
CC(C)c1cc(C(=O)Nc2cccc(C(F)(F)F)c2)no1,-25%,121*,37%,50*,-10%,-5%
O=c1cc(-c2ccc(O)c(O)c2)oc2cc(O)cc(O)c12,-49%,67*,-13%,56*,2%,-10%
O=C(Nc1n[nH]c(=S)s1)c1ccc2ccccc2c1,-15%,69*,73%,34*,0%,4%
Cc1ccc(SCCC(=O)N2CCC(C)CC2)cc1,-14%,73*,13%,34*,14%,-5%
CCC(C)[C@@H](C(=O)Nc1ccc2c(c1)OCO2)N1Cc2ccccc2C1=O (some centres undefined),0%,16,-1%,13,1%,?
CCOc1cccc(-c2c(C(=O)N/N=C(\C)c3cccs3)nnn2-c2nonc2N)c1,-13%,-3,33%,-2,-2%,-2%
O=C(N/N=C/c1ccc(O)cc1)c1cc[n+](Cc2ccccc2)cc1,-40%,-11,45%,-3,14%,?
Fc1ccc(-c2nc3ccccc3[nH]2)cc1,-17%,115*,0%,35*,-2%,-4%
C/C(=N\NC(=O)C(=O)Nc1ccc(C)c(Cl)c1)c1ccncc1,-20%,-2,19%,1,16%,?
CC(C)(C)c1cc(NC(=O)Nc2ccccc2)no1,-38%,70*,-7%,33*,0%,-12%
Cc1ccc(NC(=O)c2noc3c2CCC3)cc1C,-31%,93*,0%,28*,0%,-3%
N/C(=N\OC(=O)c1cc(Br)ccc1Cl)c1ccccn1,-22%,77*,20%,52*,2%,-13%
COc1ccc2nc(NC(=O)c3sc4nc(C)cc(C)c4c3N)sc2c1,-2%,76*,2%,36*,1%,-6%
C=C(Br)Cn1cnc2ccccc21,-6%,1,7%,21,-4%,-7%
Cc1cccc(NC(=O)C23CCC(C)(C(=O)O2)C3(C)C)c1 (centres undefined),-40%,10,8%,7,-1%,3%
CCC(C)N(C(=O)COC(=O)CCc1c[nH]c2ccccc12)C1CCS(=O)(=O)C1 (centres undefined),57%,-9,-7%,2,7%,-9%
NC(=O)COC(=O)c1ccc2c(c1)S(=O)(=O)c1ccccc1C2=O,-6%,16,-15%,-1,-18%,-7%
Nc1ccccc1Nc1nc2ccccc2[nH]1,-28%,34*,-14%,27*,-2%,5%
CCOc1cc(C(=O)OCC(=O)c2cc(C)n(CC3CCCO3)c2C)ccc1OCC(=O)N1CCOCC1 (centres undefined),226%,53*,-3%,32*,-4%,8%
